Bioassay records: PubChem, National Center for Advancing Translational Sciences (NCATS)
Only some compounds are listed: those with a hit (about 6.7% of all), similar ones and a draw of the others.
SW480 rerep: DNA re-replication induction in SW480 cells. SW480 DNA re-replication, Hoechst DNA content imaging, 48 h. Potency, µM (series often up to 46.1 µM), most hits filed as activators. actives 1.8% (n = 340,000); note: nearly all actives have a fitted effect of over 55% in size
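Per well, 250 cells were exposed to pinned compound for 48 hr. Nuclear DNA was visualised with Hoechst (40 min, 37 C) and total object intensity recorded by fluorescence scanning.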
MCF10A rerep: induces DNA re-replication in MCF 10a normal breast cells; MCF 10A DNA re-replication, Hoechst nuclear intensity, 48 h; Potency, µM (titrated, usually from 46.1 µM), most hits filed as activators; actives 2.9% (n = 350,000); AID 624296; note: nearly all actives have a fitted effect of over 50% in size
KB-V1 cytotox: kills drug-selected multidrug resistant KB-V1 cells; KB-V1 MDR cells viability, CellTiter-Glo, 72 h; Potency, µM (top dose mostly 46.1 µM), usual class: cytotoxic; actives 3.4% (n = 400,000); note: nearly all actives have a fitted effect of over 60% in size
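Cells of the MDR subline KB-V1 are plated, dosed with compound at multiple concentrations, and incubated 72 h at 37 degrees C; CellTiter-Glo is then added and luminescence read after 10 min.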
KB-3-1 cytotox: KB-3-1 parental cell cytotoxicity; KB-3-1 viability, CellTiter-Glo ATP luminescence, 72 h; Potency, µM (top dose mostly 46.1 µM), usual class: cytotoxic; actives 1.4% (n = 400,000); AID 1347075; note: nearly all actives have a fitted effect of over 60% in size
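KB-3-1 cells, DMEM (no phenol red) + 10% FBS; compound by pin transfer, 72 h, 37 °C. Readout: CellTiter-Glo luminescence after 10 min. Data normalized, curve-fitted.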
PINK1 modulator: PINK1 expression modulation | PINK1 immunofluorescence, high-content cytometry, 24 h | Potency, µM (titrated, usually from 76.6 µM), actives largely listed as activators | actives 0.2% (n = 410,000); active = well fitted activation curve with a large enough effect; inconclusive = small, poorly fitted or top-dose-only effect; cell line not stated here; note: nearly all actives have a fitted effect of over 65% in size
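PINK1 protein, normally rapidly degraded, was detected by immunofluorescence after 24 hour compound treatment of a stable cell line. Titration data (5 concentrations) came from laser-scanning cytometry, with CCCP-treated wells as controls.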
A number is an active result; . = inactive; ? = inconclusive; / = no result shown; [ ] = another dose, or the depositor's remark. Unless noted, calls come from the whole dose curve; as a rule, active = well fitted curve in the direction sought with a large enough effect; inconclusive = small, poorly fitted or top-dose-only effect, or another doubt; inactive = no such curve, though single readings can be large; an effect the other way counts as inactive or inconclusive.

SMILES	SW480 rerep	MCF10A rerep	KB-V1 cytotox	KB-3-1 cytotox	PINK1 modulator
CC(CCc1ccccc1)NC(=O)C1CCN(S(=O)(=O)N2CCOCC2)CC1 (configuration not stated)	.	?	20.6µM	.	.
Cc1ccccc1OCC(=O)NNC(=O)Cn1[nH]c(=O)c2ccccc2c1=O	.	.	.	.	.
Cn1cccc1C(=O)Nc1ccc(Cl)c(S(=O)(=O)N2CCCCC2)c1	.	.	20.6µM	?	.
Cn1c(=O)c(=O)n(C)c2cc(N3CCOCC3)c(NS(=O)(=O)c3ccc(Cl)cc3)cc21	/	/	.	.	.
O=C(CCl)Nc1cccc(-c2cnc3ccccc3n2)c1	12µM	?	13µM	10µM	.
COc1ccc(OC)c(S(=O)(=O)N2CCN(c3ccccn3)CC2)c1	?	?	.	.	.
COc1ccccc1OCC(=O)NC1CCCCCCC1	.	.	21µM	?	.
N#CC1C=Cc2c(ccc3ccccc23)N1C(=O)c1ccccc1 (configuration not stated)	3.66µM	1.46µM	.	0.461µM	.
CS(=O)(=O)Nc1cccc(-c2nccc(-n3ccnc3)n2)c1	/	/	/	/	.
Cc1cccc(N2CCN(c3ncnc4c3nc3n4CCCCC3)CC2C)c1 (configuration not stated)	/	/	/	/	.
CCC(=O)N1CCN(c2ccccc2NC(=O)Cc2ccc(Cl)cc2)CC1	.	.	.	.	.
c1cnc2c(SCc3ccc(-c4nnco4)cc3)cccc2c1	?	.	15µM	.	.
COCc1c(C(=O)NCCOc2ccc(Cl)cc2)oc2ccccc12	.	.	.	.	.
CC(C)c1c(C(=O)NCC2(N3CCCCC3)CCCC2)cnn1-c1nccc(-c2ccco2)n1	/	/	/	/	.
CC1(C)CC[C@]2(C(=O)O[C@@H]3OC(CO)[C@@H](O)[C@H](O)[C@H]3O)CC[C@]3(C)C(=CCC4[C@@]5(C)CC[C@H](O[C@@H]6OC(C(=O)O)[C@@H](O)[C@H](O)[C@H]6O)C(C)(C)C5CC[C@]43C)[C@@H]2C1 (some centres not stated)	.	18µM	.	.	.
CC1(C)CC(=O)C(C(c2ccncc2)C2C(=O)CC(C)(C)CC2=O)C(=O)C1	.	.	.	.	.
CCOC(=O)N1CCN(CC(=O)Nc2c(C(=O)OC)[nH]c3ccc(Cl)cc23)CC1	.	.	2.31µM	16.4µM	.
COC(=O)CC1(C(=O)OC)Oc2ccc(Br)cc2C(=O)N1c1ccc(Br)cc1Cl (configuration not stated)	?	?	18.4µM	?	.
O=C(CC1NCCC[C@H]1O)Cn1cnc2cc(Br)c(Cl)cc2c1=O (some centres not stated)	.	.	/	/	/
COc1ccc(CNCC(O)(c2ccccc2)c2ccc(Cl)cc2)cc1 (configuration not stated)	?	.	13µM	?	.
Cc1ccc(NC(=O)CCc2c[nH]c3ccccc23)nc1	3.26µM	?	?	4.11µM	.
CC(=O)N1NC(=Nc2ccccc2)SC1(C)C	.	.	18.4µM	.	.
CCOc1ccc(NC(=O)Cn2cnc3sc(C)c(S(=O)(=O)N4CCN(c5ccccc5OC)CC4)c3c2=O)cc1	/	/	.	.	.
CCOP(=O)(OCC)c1nc(/C=C/c2ccccc2)oc1NCc1ccc(OC)cc1	?	?	.	.	.
COc1ccc(N=C2SC(CC(=O)Nc3ccc(OC)cc3OC)C(=O)N2C)cc1 (configuration not stated)	.	.	18µM	.	.
SMILES	SW480 rerep	MCF10A rerep	KB-V1 cytotox	KB-3-1 cytotox	PINK1 modulator
COc1cc(NCCCC(C)N)c2ncccc2c1 (configuration not stated)	?	.	.	?	.
COc1ccc(OC)c(NC(=O)c2c(C)oc3ncnc(N4CCOCC4)c23)c1	/	/	/	/	.
O=C(N/N=C/c1ccc2c(c1)OCO2)c1ccc2c(c1)OCCO2	?	?	.	16.4µM	.
CCNC(=S)N1CCC(C(=O)c2ccc(F)cc2)CC1	/	/	.	.	.
COc1ccc(OC)c(/C=C/C(=O)N2C(=O)c3cccc(N)c3C2=O)c1	?	18µM	?	?	.
Cc1ccc(-c2[nH]nc(N)c2N=Nc2cccc(Cl)c2C)cc1	?	21µM	?	?	.
Cc1cnc(C)c(-c2cccc3c2OC(CNC(=O)/C=C/c2ccc(F)c(F)c2)C3)n1 (configuration not stated)	/	/	/	/	.
CC(C)c1ccc(-c2cc(C(=O)N3N=C(C(F)F)CC3(O)C(F)F)c3ccccc3n2)cc1 (configuration not stated)	?	4.5µM	?	?	?
Cc1ccc(S(=O)(=O)N(C)c2ccc3c(c2)C(=O)c2ccccc2-3)cc1	/	/	20.6µM	?	.
O=C(Nc1ccc(N2CCOCC2)nc1N1CCOCC1)c1cccc(C(F)(F)F)c1	.	.	.	.	.
C[n+]1c2n(c3ccccc31)N=C(c1cc(C(C)(C)C)c(O)c(C(C)(C)C)c1)CS2	?	16.4µM	.	4.11µM	.
CCOC(=O)N1CCN(c2c(NCc3cccs3)c(=O)c2=O)CC1	?	18µM	.	6.5µM	.
Cc1nn(Cc2ccc(Cl)cc2)c(C)c1NC(=O)c1cc(C(C)C)on1	.	?	.	.	.
Cc1nnc(NC(=O)c2nc(S(=O)(=O)Cc3ccccc3C)ncc2Cl)s1	?	2.6µM	?	?	.
CCc1nnc(NC(=O)CN2CCN(Cc3ccccc3C)CC2)s1	.	.	.	.	.
O=C(Nc1cccc([N+](=O)[O-])c1)Nc1cccs1	.	0.651µM	.	.	.
CCOC(=O)C1CCCN(CCC(=O)Nc2ccc(OC)cc2OC)C1 (configuration not stated)	/	/	.	.	.
COc1ccc(Br)cc1CNCc1c(C(=O)O)c(C)n(Cc2ccccc2C)c1C	/	/	?	.	.
CCCOc1ccc2nc(NC(=O)OC)[nH]c2c1	2.9µM	4.6µM	/	/	/
Cc1cc(C)c2c(c1)/C(=N/NS(=O)(=O)c1ccc(Br)cc1)CCC2	.	7.1µM	?	.	.
CC(C)COC(=O)c1ccc2c(c1O)C(=O)c1ccccc1C2=O	?	?	14.6µM	.	.
O=C(CCC(=O)Nc1cc(C(F)(F)F)ccc1Cl)N/N=C\c1cc([N+](=O)[O-])ccc1O	15µM	?	.	.	.
CC1=Nc2cc(C(=O)NCc3ccco3)ccc2Sc2ccc(C)cc21	1.3µM	1.03µM	0.581µM	?	.
CN(CCO)C(=O)c1cn(C2CCCN(Cc3cccc4ccccc34)C2)nn1 (configuration not stated)	/	/	/	/	.
CCOC(=O)C(C)Sc1nc2c(c(-c3cccs3)c1C#N)CCC2 (configuration not stated)	.	16.4µM	.	.	.
SMILES	SW480 rerep	MCF10A rerep	KB-V1 cytotox	KB-3-1 cytotox	PINK1 modulator
CCOC(=O)c1ccc(NCc2cccnc2)cc1	.	.	.	.	.
Cc1ncccc1C(=O)N1CCCC(c2cc(C(=O)Nc3ccc(C(C)(C)C)cc3)no2)C1 (configuration not stated)	/	/	.	.	.
CCCn1c2ccccc2c2cnn(CC(=O)NCCc3ccc(OCC)c(OCC)c3)c(=O)c21	/	/	/	/	.
C=CC(=O)Nc1cccc(Oc2ccnc(Nc3ccc(N4CCN(C)CC4)cc3)n2)c1	?	18.4µM	.	?	.
COc1ccc(/C=C/c2ccc(=O)n(Cc3ccccc3)n2)cc1	.	20.6µM	?	.	.
Cc1ccccc1OCC(=O)NNC(=O)Nc1ccc(Cl)cc1	?	3.66µM	5.17µM	4.11µM	.
Cc1cc2nc3c(=O)n(C4CCCCC4)c(=O)[nH]c3nc2cc1N	?	?	.	.	14µM
